Several values for one entry are separate records, joined by “and”; a condition that tells them apart may be missing. Equal entries are not always repeated. Structures can show the parent of a compound that is named as a salt.
How the values were obtained:
Experiment in all cases: cell viability relative to vehicle control; higher = less cytotoxic
Details in all cases: 10 µM
K562 = test system: K562
How it was run: (§1)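 Each screen used CRISPR-edited mutant and wild-type clones from four leukaemia lines. Compounds were acoustically dispensed at a single 10 µM dose, and CellTiter-Glo luminescence was read after 48 h with the supernatant first removed. Viability was analysed in Genedata Screener and given as percent of the on-plate vehicle control.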

MARIMO = test system: MARIMO
How it was run: as §1

MOLM14 = test system: MOLM14
How it was run: as §1

OCI-AML2 = test system: OCI-AML2
How it was run: as §1

Structure (SMILES)	cell viability (K562; SRSF2 genotype: SRSF2 P95H/wt)	cell viability (K562; SRSF2 genotype: SRSF2 wt/wt) [%]	cell viability (MARIMO; SRSF2 genotype: SRSF2 P95H/wt) [%]	cell viability (MARIMO; SRSF2 genotype: SRSF2 wt/wt) [%]	cell viability (MOLM14; SRSF2 genotype: SRSF2 P95H/wt) [%]	cell viability (MOLM14; SRSF2 genotype: SRSF2 wt/wt) [%]	cell viability (OCI-AML2; SRSF2 genotype: P95H/wt) [%]	cell viability (OCI-AML2; SRSF2 genotype: wt/wt) [%]
O=C(COc1ccc(Cl)cc1)NC1CCC(NC(=O)COc2ccc(Cl)cc2)CC1 (stereo not drawn) [ISRIB (trans-isomer)]	96.3% and 97.5%	100	103	102	107	98.7	99.2	95.9
Fc1cc(-c2cccc3ncc(-c4cnn(C5CCNCC5)c4)nc23)cc(F)c1CN1CCOCC1	3.45% and 6.22%	7.58	31.9	5.4	0.59	0.69	0.94	2.89
O=C(/C=C/c1ccc2ccccc2n1)c1ccncc1	6.76% and 0.53%	0.42	0.28	0.4	0.4	0.45	0.31	0.36
C=C1/C(=C\C=C2/CCC[C@]3(C)[C@@H]([C@H](C)/C=C/[C@@H](O)C4CC4)CC[C@@H]23)C[C@@H](O)C[C@@H]1O [Calcipotriene]	75.3% and 84.2%	79.8	65	65.3	66.8	63.6	79.2	96.1
O=C(O)/C=C/c1ccc(O)cc1 [p-Coumaric Acid]	101% and 108%	110	108	110	107	107	109	103
CN(C)c1ccc(C(=C2C=CC(=[N+](C)C)C=C2)c2ccc(N(C)C)cc2)cc1 [Crystal violet]	0.3% and 0.45%	1.14	0.76	1.04	0.09	0.09	0.06	0.11
CCN(CC)CCOc1ccc(C(=C(Cl)c2ccccc2)c2ccccc2)cc1 [Clomifene citrate (Serophene)]	37.2% and 36.3%	62.6	57.2	61.7	50.8	60.9	54.5	52.3
CCc1cccc2c3c([nH]c12)C(CC)(CC(=O)O)OCC3 (centres undefined) [Etodolac (Lodine)]	99.4% and 101%	92.6	89.7	96.5	93	97.8	86.8	93.7
C[C@@H]([C@H](C)O)[C@H](N)C(=O)O [(4S)-4-Hydroxy-L-isoleucine]	105% and 96.3%	102	100	102	111	102	108	104
Cc1cc(C)cc(Oc2ccc(CNC(=O)[C@H](C)N)cc2C)c1	85.9% and 95.5%	93.9	86.5	87.8	78.1	94.3	75.5	83.3
Cc1nccn1CC1CCc2c(c3ccccc3n2C)C1=O (centres undefined) [Ondansetron Hydrochloride Dihydrate]	95.8% and 94.2%	91.5	95.9	108	97.4	97.4	88.6	99.1
OCCc1c[nH]c2ccccc12 [Tryptophol]	102% and 92.7%	94.7	100	110	97.8	99.4	90.5	111
CC(=O)OCC=Cc1ccccc1 [Cinnamyl acetate]	98.4% and 95.9%	104	99.4	95.9	101	102	101	111
CCCCC1OC(=O)c2ccccc21 (centres undefined) [3-n-Butylphathlide]	93.7% and 104%	91.5	91.9	104	99.8	96.7	90.6	94.2
CC(=O)C1=C(O)C=C2Oc3c(C(C)=O)c(O)c(C)c(O)c3C2(C)C1=O (single isomer, unassigned; (+)) [(+)-Usniacin (D-Usnic acid)]	98.5% and 99.9%	97.7	95.4	106	95	99	90.8	98.9
O=C1C(Cl)=C(N2CCOCC2)C(=O)N1c1ccc(Cl)c(Cl)c1	97.9% and 96%	97.4	88.2	109	87	94	83.3	96.4
O=S(=O)(c1ccc2c(c1)C(=NO)c1cc(S(=O)(=O)N3CCCCC3)ccc1-2)N1CCCCC1	0.51% and 0.55%	0.51	3.1	0.51	0.31	30.1	0.87	0.36
O=c1cc(-c2ccccc2)oc2cc(O)cc(O)c12 [Chrysin]	100% and 104%	105	93	107	81.1	93.7	86.7	75.3
CCc1c(O)cc(O)c(C(=O)c2ccc(OCCN3CCOCC3)c(OC)c2)c1CC(=O)N(CCOC)CCOC	20.4% and 29.7%	25.7	29.3	25.4	2.57	2.85	19.3	21.8
CCN(CC)CCOC(=O)c1ccc(N)cc1Cl [Chloroprocaine HCl]	95.2% and 93.5%	97.1	103	115	98	99.3	90.7	113
COc1cc(/C=C/C(=O)OC[C@H]2O[C@H](O[C@]3(CO)O[C@H](CO)[C@@H](O)[C@@H]3OC(=O)/C=C/c3cc(OC)c(O)c(OC)c3)[C@H](O)[C@@H](O)[C@@H]2O)cc(OC)c1O [3,6'-Disinapoyl sucrose]	106% and 103%	101	106	109	112	105	102	105
CC(C)=CCc1cc2c(cc1O)oc(=O)c1c3ccc(O)cc3oc21 [Psoralidin]	98.2% and 95.7%	95.2	98	106	115	107	98	98.9

Structure (SMILES)	cell viability (K562; SRSF2 genotype: SRSF2 P95H/wt)	cell viability (K562; SRSF2 genotype: SRSF2 wt/wt) [%]	cell viability (MARIMO; SRSF2 genotype: SRSF2 P95H/wt) [%]	cell viability (MARIMO; SRSF2 genotype: SRSF2 wt/wt) [%]	cell viability (MOLM14; SRSF2 genotype: SRSF2 P95H/wt) [%]	cell viability (MOLM14; SRSF2 genotype: SRSF2 wt/wt) [%]	cell viability (OCI-AML2; SRSF2 genotype: P95H/wt) [%]	cell viability (OCI-AML2; SRSF2 genotype: wt/wt) [%]
CCCCOc1cc(C(=O)NCCN(CC)CC)c2ccccc2n1 [Dibucaine (Cinchocaine) HCl]	94.5% and 84%	85.3	81.8	91.5	86.2	91.7	93.2	86.1
O=c1ccc2cc(O)ccc2o1 [6-Hydroxycoumarin]	99.5% and 104%	102	99	90.9	104	101	97.9	99
CCC(=O)NCC[C@@H]1CCc2ccc3c(c21)CCO3 [Ramelteon]	105% and 104%	97.6	91.7	101	107	98.8	93.7	99.4
NS(=O)(=O)c1ccc(NC(=S)N2CCN(CC=Cc3ccccc3)CC2)cc1	85.3% and 88.8%	93.5	83.5	76.7	95.3	99.2	64.5	76.5
CC(C)=CC(O)C/C(C)=C/COc1c2ccoc2cc2oc(=O)ccc12 (centres undefined) [Notopterol]	72.4% and 82.5%	76.1	64.7	57.1	71.2	56.4	51.5	43
CCOC(=O)CCNc1cc(N2CCc3ccccc3CC2)nc(-c2ccccn2)n1	26.1% and 28.9%	27.6	25.8	27.4	30.4	24.4	28.8	25.8
O=C(c1ccccc1)c1ccc2nc(NC(=O)c3csc(C4CCN(c5ncnc6ccsc56)CC4)n3)[nH]c2c1	45.4% and 37.5%	39.3	41.3	37.5	34.2	26.5	26.2	25
CC(C)(C)C(O)/C=C/c1ccc2c(c1)OCO2 (centres undefined) [Stiripentol]	105% and 95.5%	101	94.5	108	100	107	95.3	100
Cn1c2ccccc2c2c3c(c4c5ccccc5n(CCC#N)c4c21)CNC3=O	104% and 99.7%	97.7	85.5	93.9	42.6	36.8	62.8	65.6
CC1CCC2(O)C(C)(C)C3CCC2(C)C1C3 (centres undefined) [Patchouli alcohol]	92.3% and 85.5%	89.2	89.5	102	91.1	89.5	80.6	93
Cc1onc(-c2ccccc2)c1-c1ccc(S(N)(=O)=O)cc1 [Valdecoxib]	97.6% and 94.6%	95.6	96.4	97.6	90.6	95.4	81.8	88.5
O=c1cc(-c2ccc(OC3OC(CO)C(O)C(O)C3O)cc2)oc2c(C3OC(CO)C(O)C(O)C3O)c(O)cc(O)c12 (centres undefined) [4'-O-Glucosylvitexin]	97% and 102%	101	97.3	91.7	99.6	99	97.4	96.8
COc1ccc(C[C@@H]2c3cc(Oc4cc(C[C@@H]5c6cc(OC)c(OC)cc6CCN5C)ccc4O)c(OC)cc3CCN2C)cc1 [Neferine]	109% and 107%	99	104	120	106	109	102	102
CN(C)CCNC(=O)c1cccn2c(=O)c3cc4ccccc4cc3nc12	32.5% and 33.8%	30.8	35	26.6	0.3	0.24	0.28	1.23
O=C(NO)c1cccc(C(=O)NCCc2ccccc2)c1	91% and 97.1%	101	91.9	86.8	89.6	94.3	90.7	93.3
CN(C)CC/C=C1/c2ccccc2COc2ccc(CC(=O)O)cc21 [Olopatadine hydrochloride (Opatanol)]	105% and 106%	102	101	114	107	104	95.4	105
Cn1c(=O)c(F)c(Nc2ccc(I)cc2F)c2c(=O)n(C[C@@H](O)CO)cnc21	66.4% and 83.6%	77	43.7	36.3	45.7	29.8	47.5	46.9
Cc1nccn1CCC(C(N)=O)(c1ccccc1)c1ccccc1 [Imidafenacin]	94.5% and 91.6%	105	87.6	91.8	99.2	101	90.8	102
O=c1c2cc(O)c(O)cc2oc2cc(O)c([C@@H]3O[C@H](CO)[C@@H](O)[C@H](O)[C@H]3O)c(O)c12 [Mangiferin]	106% and 96.7%	99.3	97.7	104	103	104	86.5	102
CN(CCO)CC(O)Cn1cnc2c1c(=O)n(C)c(=O)n2C (centres undefined) [Xanthinol Nicotinate]	99.3% and 90.3%	97.9	98.2	105	95.4	97.7	73.7	90.5
CCCC(CCC)C(=O)O [Valproic acid]	95.5% and 98.3%	106	103	100	102	102	102	95.7

Source: the supplement of paper PMC10981050
